High-throughput results: PubChem, several laboratories
The list is not random: actives were taken first. Their share in the collection is about 1.5%.
NLRP3 yeast inh = inhibitors of NALP3 inflammasome in yeast. Yeast reconstituted NLRP3/ASC/caspase-1, beta-gal luminescence, 24 h. inhibition, % at 10 µM. 330,000 tested, 0.39% active. AID 2825;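 active means inhibition of 50% or more; inactive means inhibition below 50%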;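 further: plate controls were induced DMSO wells for no effect and uninduced yeast grown without galactose for full effect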
HDAC3 inhib = human HDAC3 inhibition; inhibition, % at 8.3 µM; 320,000 tested, 0.15% active; O15379; AID 2718; recombinant HDAC3, fluorogenic peptide/trypsin coupled, fluorescence; in the data active means inhibition above about 26%, passing the limit was not always enough
Target sequence (O15379 whole entry, looked up): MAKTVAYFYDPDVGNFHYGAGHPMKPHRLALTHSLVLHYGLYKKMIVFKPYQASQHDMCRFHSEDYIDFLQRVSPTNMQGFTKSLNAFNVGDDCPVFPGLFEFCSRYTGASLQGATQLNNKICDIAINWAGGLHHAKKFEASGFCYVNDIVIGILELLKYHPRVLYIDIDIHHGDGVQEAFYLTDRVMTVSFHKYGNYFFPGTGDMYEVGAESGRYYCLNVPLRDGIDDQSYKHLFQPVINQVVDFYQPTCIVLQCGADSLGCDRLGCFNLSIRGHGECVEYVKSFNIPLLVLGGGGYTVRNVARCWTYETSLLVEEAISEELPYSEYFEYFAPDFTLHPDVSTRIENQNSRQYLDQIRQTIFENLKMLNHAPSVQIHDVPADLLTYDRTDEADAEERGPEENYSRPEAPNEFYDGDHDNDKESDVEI
Efflux pump inh = blocks antifungal efflux pumps in multiplex yeast assay; S. cerevisiae Candida pump triplex, Nile Red efflux; inhibition, % at 10 µM; 330,000 tested, 0.44% active;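 active means plate passing quality check with inhibition over a set limit, or well fluorescence over plate mean plus 4 SD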;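 further: Nile Red retained in pooled yeast measured as flow cytometry median fluorescence; 0% = buffer negative control and 100% = Enniatin B positive control; higher means more Nile Red kept so more efflux inhibition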
PolyA inhibitor = blocks polyadenylation in yeast reporter cells; 300,000 tested, 0.02% active; activity score, % at 12 µM; S. cerevisiae SKY197-pL101 polyadenylation reporter, beta-gal luminescence; efflux-impaired pdr1/pdr3 knockout yeast; score 100 = 6 SD above DMSO;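 active means lowest replicate activity score at least 50, where 100 means six control SD above control mean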;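 further: yeast exposed to compound for 9 h at 30 °C; higher score means more reporter readthrough which indicates perturbed polyadenylation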
GASC-1 inh = human JMJD2C demethylase inhibition | inhibition, % at 2.35 µM | GST-JMJD2C(1-420) H3K9me3 demethylation, DELFIA europium | 330,000 tested, 0.069% active | AID 2099 | Q9H3R0;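 active means more than half of a compound's replicate wells show inhibition beyond 50%, single wells judged on their own value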;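 further: signal counts dimethyl H3K9 product captured on neutravidin plate; 0% = median of DMSO wells and 100% = 0.3 times that DMSO median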
NALP1 inh = blocks the NALP1 inflammasome reconstituted in yeast; S. cerevisiae NALP1/ASC/caspase-1 growth, X-gal OD620, 72 h; inhibition, % at 10 µM; 280,000 tested, 0.61% active; in the data active means inhibition mostly above about 24%, no sharp cut-off; inactive means mostly below about 32%
* hit, by the source's call; ? = inconclusive; · = no result given.

SMILES	NLRP3 yeast inh	HDAC3 inhib	Efflux pump inh	PolyA inhibitor	GASC-1 inh	NALP1 inh
COc1ccc(C(=O)N2c3cc4c(cc3C(C)=CC2(C)C)OCO4)cc1	·	·	·	-20	-10	26*
C[C@]12C=CC(=O)C=C1CC[C@@H]1[C@@H]2[C@@H](O)C[C@@]2(C)[C@H]1CC[C@]2(O)C(=O)COC(=O)CCC(=O)O	10	2	0	16	·	15
O=c1cc(-c2ccccc2)oc2cc(O)c(O)c(O)c12	13	·	0	·	·	·
CCN(CC)S(=O)(=O)c1ccc(NC(=O)Nc2cccc(C(F)(F)F)c2)cc1	2	?	0	8	6	4
CNC[C@@H]1Oc2c(NC(=O)Nc3ccccc3)cccc2C(=O)N([C@@H](C)CO)C[C@H]1C	12	0	0	·	51*	·
COc1ccc(C(=O)NCCC2=CCCCC2)cc1[N+](=O)[O-]	2	-1	0	5	9	35*
COc1ccc(/C=C/C(=O)NCCSCc2ccco2)cc1OC	10	2	0	11	9	39*
COC(=O)c1ccccc1-c1c2ccc(=N)cc-2oc2cc(N)ccc12	18	4	116*	·	-4	·
Cc1ccc(NC(=O)/C(Cl)=C/c2ccccc2)cc1C	36	10	0	-9	1	37*
COc1ccc(S(=O)(=O)Nc2ccccc2-c2nc3ccccc3[nH]c2=O)cc1	15	-1	0	4	14	0
COC(=O)c1cc(NC(=O)c2ccccc2)c(=O)oc1C/C=N\OCc1ccc(Cl)cc1Cl	20	-7	0	2	0	42*
COc1ccc(NC(=O)C2C3C=CC4(O3)C2C(=O)N(CCN2CCCCC2)C4C(=O)NC2CCCC(C)C2C)cc1 (centres undefined)	6	-2	1	0	-15	4
CCC(c1nnnn1Cc1ccccc1)N1CCN(C(=O)c2ccco2)CC1 (centres undefined)	1	3	0	16	8	34*
CC(C)NC(=O)c1ccccc1NC(=O)CS(=O)(=O)Cc1ccccc1	7	-4	0	5	-1	36*
Cc1nc(NCCC(C)C)c2nnn(Cc3ccccc3)c2n1	25	-7	0	-25	43	-17
Cc1ccc(C)c(N(C(=O)c2csnn2)C(C(=O)NC2CCCC2)c2cccnc2)c1 (centres undefined)	10	2	0	21	71*	17
COc1cc(/C=C2\SC(=S)N(C(C(=O)O)c3ccccc3)C2=O)ccc1O (centres undefined)	17	3	0	1	-2	6
O=c1[nH]c(C2CCN(S(=O)(=O)c3ccc4c(c3)OCCO4)CC2)nc2c1nnn2Cc1c(F)cccc1Cl	17	-5	0	-6	0	18
CN1CCc2c(sc(NC(=O)c3cc(Cl)sc3Cl)c2C(N)=O)C1	18	0	0	-19	-10	29
N=C1C(c2nc3ccccc3c(=O)[nH]2)=C(O)CN1c1ccccc1	·	·	·	·	·	38*
CCNC(=S)N1CCN(CCN=CC2=C(O)CC(c3cccs3)CC2=O)CC1 (centres undefined)	18	2	0	-16	6	-3
O=C(CN1C(=O)NC2(CCCc3ccccc32)C1=O)NCc1ccc(Cl)cc1Cl (centres undefined)	-9	1	0	-1	2	-1
O=C(c1ccccc1)c1c2c(cc3sc4ccccc4[n+]13)-c1cccc3cccc-2c13	·	5	0	·	5	58*
CC(=O)c1ccc(OC(=O)c2ccc(Br)o2)cc1	1	67*	0	-9	4	17
COCCn1c(C)cc(/C=C2/NC(=O)N(c3ccc(Cl)cc3)C2=O)c1C	6	-2	0	2	4	31
Cc1ccc(CSCCNC(=O)CSCc2ccc([N+](=O)[O-])cc2)cc1	31	-1	0	-9	-1	48*
Cc1c(C(=O)N/N=C/c2ccccn2)nnn1-c1nonc1N	7	-3	0	6	2	14
Cn1cnc([N+](=O)[O-])c1S(=O)(=O)c1cccc(Cl)c1	-28	·	0	-4	-2	66*
COc1ccccc1CNC(=O)c1cc(-c2ccccc2)nn1CC1CC(c2cccnc2)=NO1 (centres undefined)	18	4	0	-1	57*	·
CC(=O)Oc1ccccc1/C=C/c1ccc2ccccc2[n+]1C	18	11	0	?	-5	18
